The text below walks through data of PubChem BioAssay AID1220 (Sanford-Burnham Center for Chemical Genomics, 2008).

Screen size: about 190,000 compounds; about 1,300 (0.68%) were called active. Rule as the data show it: active = inhibition above about 50%; inactive = the rest. The entries come from a sample that favours actives as a whole.

This experiment deals with Mannose-6-phosphate isomerase (Homo sapiens) (UniProt P34949). Briefly: human PMI inhibitors, high substrate, primary screen, biochemical, fluorescence intensity, high mannose 6-phosphate (AID 1220). The following applies: recombinant PMI enzyme, coupled fluorescence intensity; at 20 µM; hits give high values.
Chain of Mannose-6-phosphate isomerase (Homo sapiens) (P34949 whole entry, looked up): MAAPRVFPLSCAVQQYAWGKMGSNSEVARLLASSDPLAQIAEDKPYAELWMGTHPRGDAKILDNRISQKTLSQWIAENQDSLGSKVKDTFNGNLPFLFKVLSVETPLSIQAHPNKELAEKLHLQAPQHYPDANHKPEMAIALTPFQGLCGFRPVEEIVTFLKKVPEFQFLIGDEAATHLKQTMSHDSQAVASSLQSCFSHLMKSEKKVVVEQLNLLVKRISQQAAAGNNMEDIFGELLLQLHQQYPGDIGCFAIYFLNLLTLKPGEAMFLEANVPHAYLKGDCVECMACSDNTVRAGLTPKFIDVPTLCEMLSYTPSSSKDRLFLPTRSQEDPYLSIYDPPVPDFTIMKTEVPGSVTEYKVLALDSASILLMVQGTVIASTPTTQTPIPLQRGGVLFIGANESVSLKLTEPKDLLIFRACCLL
The term inhibition denotes the drop in the measured response relative to a control, in per cent. Consider `CCOCCn1c(=NC(=O)/C=C/c2ccccc2Cl)sc2cc(NC(C)=O)ccc21`, for which the inhibition was 2.9% (inactive).
Regarding `C[n+]1ccc(/C=C/c2ccccc2O)c2ccccc21`, the inhibition is 12.7% (inactive).
For the molecule `Cc1cccc(C(=O)Oc2ccccc2-c2nnco2)c1`, the inhibition is -9.6% (inactive).
`COc1cccc(CNc2ccc(F)c(Cl)c2)c1OC`: the inhibition was -11% (inactive).
For `CCS(=O)(=O)N1CCN(S(=O)(=O)c2ccccc2)CC1`, the inhibition is 1.8% (inactive).
Take `Cc1ccc(C)c(N2CCN(CCCNC(=O)Cn3cccc3C(=O)c3ccccc3)CC2)c1`: the inhibition was -7.6% (inactive).
Take `COc1cc(C(=O)O/N=C2/C=CC(=O)C(C)=C2C)cc(OC)c1OC`: the inhibition is 66% (active).
To `CCCCNC(=O)c1ccc(CNS(=O)(=O)c2ccc(Br)cc2)cc1` belongs 4.4% (inactive); to `COc1ccc(/C=C/C(=O)c2ccoc2)cc1`, 3.7% (inactive).
Next, `COc1cc(N2CCCC2)ccc1[N+](=O)[O-]`: 19.4% (inactive).
Next, `O=C(O)C1=C[C@H](c2ccccc2)C[C@H](OCc2ccc(CO)cc2)O1`: 2.2% (inactive).
For the molecule `Cc1cc(S(=O)(=O)N(Cc2ccc(C(C)C)cc2)CC2CCCO2)ccc1-n1cnnn1` (stereo unspecified), the inhibition is -1% (inactive).
`Cc1ccc(-c2[nH]c(-c3ccccc3)nc2SCC(=O)NCC2CCCO2)cc1` (stereo unspecified): the inhibition is 3.3% (inactive).
As for `Cc1c(NC(=O)C2CCCCN2S(=O)(=O)c2ccc(Cl)cc2)c(=O)n(-c2ccccc2)n1C` (stereo unspecified), the inhibition was 4.8% (inactive).
For `Cc1[nH]c2ccccc2c1CCNC(=O)c1c(N)no[n+]1[O-]`, the inhibition was 15.2% (inactive).
Take `C=CCn1c(N)c(C(=O)Nc2ccccc2)c2nc3ccccc3nc21`: the inhibition was 13.4% (inactive).
As for `CC(C)CC(=O)NC(c1ccccc1Cl)c1c(O)ccc2ccccc12` (stereo unspecified), the inhibition was 6.9% (inactive).
To `COc1c(O)ccc(C2NC(=O)NC(C)=C2C(=O)Nc2ccccc2C)c1[N+](=O)[O-]` (stereo unspecified) belongs 49.8% (inactive); to `O=C(c1ccccc1)c1cc2c(cc1[N+](=O)[O-])OCCO2`, 10.9% (inactive); to `C/C(CC(=O)Nc1cccc(Cl)c1Cl)=N\NC(=O)c1ccccc1C`, 2.3% (inactive).
On to `Cc1ccc(NC2=C/C(=N/S(=O)(=O)c3cccs3)c3ccccc3C2=O)cc1C`, for which the inhibition is 31.2% (inactive).
To `Cc1ccc(-n2c(=S)[nH]c3sc4c(c3c2=O)CCC4)cc1` belongs 9.7% (inactive); to `Cc1cc(=O)n(CCCO)c(O)c1C#N`, 37.6% (inactive); to `CCOC(=O)/C(C#N)=C1/C(=O)N(Cc2ccccc2)c2ccccc21`, 66.7% (active).
`Cc1cc(-c2ccco2)n(CC(=O)O)n1`: the inhibition is -2.6% (inactive).
To `CC(=O)c1ccc(Oc2nc(-c3cccnc3)nc3ccccc23)cc1` belongs -4.3% (inactive); to `CCCCn1c(=O)[nH]c2nc3cc(N)ccc3nc2c1=O`, 52.5% (active).
As to `COc1ccc(N2CCN(CC(=O)NC(=O)NC(C)(C)C)CC2)cc1`, the inhibition was 12.2% (inactive).
To `Clc1ccc(OCCSc2ncccn2)cc1` belongs 11.9% (inactive); to `COc1cc(/C=N/NC(=O)c2cc(C)n(-c3ccc(F)cc3)c2C)cc(OC)c1O`, 51.9% (active).
To `Nc1ccc2nc(C(F)(F)F)[nH]c2c1` belongs 37% (inactive).
As for `CC(NC(=O)c1cc(-c2ccc(Br)cc2)on1)c1ccccc1` (stereo unspecified), the inhibition is -3.3% (inactive).
On to `COc1ccc2ccccc2c1C1CC(=O)N2CN(C3CCCCC3)CSC2=C1C#N` (stereo unspecified), for which the inhibition is 52.1% (active).
As for `Cc1cccc(N2CCN(S(=O)(=O)c3cccc4nonc34)CC2C)c1` (stereo unspecified), the inhibition is 26.5% (inactive).
To `Clc1ccc(CCNc2nc3ccccc3s2)cc1` belongs 1.2% (inactive); to `CN(C)c1ccc(C(=O)c2ccc(N(C)C)c(N)c2)cc1N`, 23.2% (inactive).
Consider `CC(=O)N1C(=O)/C(=C2\SC(=S)N(NC(=O)c3ccc(O)cc3)C2=O)c2ccccc21`, for which the inhibition was 56.1% (active).
Next, `CC(C(=O)N1CCCc2c1c(=O)oc1ccc(O)cc21)N1CCc2ccccc2C1` (stereo unspecified): 69% (active); `O=C1c2ccccc2C(=O)c2c1cccc2N1CCCC1`: 19.4% (inactive); `Cc1nn(-c2ccccc2)c2[nH]c(=O)c(CNc3ccc4c(c3)OCCO4)cc12`: 54.2% (active).
Regarding `c1cncc(-c2nnc(-c3cccnc3)nn2)c1`, the inhibition is 62.4% (active).
As for `O=C(c1ccccc1F)N1CCN(c2ccc([N+](=O)[O-])c3cccnc23)CC1`, the inhibition is 58.4% (active).
On to `C=CCc1ccccc1OCCNCc1ccccc1`, for which the inhibition was 1% (inactive).
On to `CN1CC=C2C(C#N)=C(N)C(C#N)(C#N)C(CCc3ccccc3)C2C1` (stereo unspecified), for which the inhibition was 17.3% (inactive).
Consider `O=C(CN(C(=O)CNC(=O)c1cccs1)c1ccc2c(c1)OCCO2)NC1CCCC1`, for which the inhibition was 4.5% (inactive).
Consider `Cc1ccc(-c2csc(/C(C#N)=C/Nc3ccccc3SC(F)(F)F)n2)cc1`, for which the inhibition is -3.6% (inactive).
Take `CCN1C(=O)/C(=C/C=C2/Sc3ccc4ccccc4c3N2CCO)SC1=S`: the inhibition is -5.4% (inactive).
To `COCc1c(C#N)c(NCCc2ccc(F)cc2)nc(C)c1[N+](=O)[O-]` belongs 9.3% (inactive); to `COc1ccc(O[C@H]2C=C[C@@H](c3ccccc3)O[C@@H]2COC(=O)CC/C(C)=N/OC[C@@H](O)COCc2ccco2)cc1`, 19.3% (inactive); to `N#CC1=C(N)Oc2c(ccc3ccccc23)C1c1cccs1` (stereo unspecified), 3.4% (inactive).
Next, `O=C(/C=C/c1ccc(-c2ccccc2[N+](=O)[O-])o1)c1ccco1`: 51.7% (active); `CCCN(CCC)C(=O)CC(c1ccccc1)c1cc(Br)ccc1O` (stereo unspecified): 17.3% (inactive); `O=C(CN1CCC(C(O)(c2ccccc2)c2ccccc2)CC1)Nc1ccccc1`: -1.7% (inactive).
To `CCOC(=O)c1c(-c2ccc(C)s2)csc1NC(=O)c1cccs1` belongs -3.8% (inactive); to `Cc1cc(NC(=O)c2sc(Nc3ccc(F)c(Cl)c3)nc2N)no1`, -10.8% (inactive).
On to `COc1cc(/C=N\NC(=O)C2C(=O)NCC2c2ccccc2)cc(OC)c1O` (stereo unspecified), for which the inhibition was 50.9% (active).
Next, `CCN(C(=O)COc1cccc2cccnc12)C1CCS(=O)(=O)C1` (stereo unspecified): 63.2% (active).
Take `Oc1ccc(N=Nc2c(O)ccc3ccccc23)cc1`: the inhibition was 20.8% (inactive).
With `C=CCn1c(C(C)NC(=O)c2ccccc2C)n[nH]c1=S` (stereo unspecified), the inhibition is 2.2% (inactive).
With `CCC(NC(C)C)C(O)c1ccc(O)c2[nH]c(=O)ccc12` (stereo unspecified), the inhibition was 11.5% (inactive).
Next, `Cc1cc(C)cc(NC(=S)NCC2CCN(C(C)c3ccccc3)C2)c1` (stereo unspecified): -1.3% (inactive).
As for `CN(CCO)c1cc(N2CCC3(CC2)OCCO3)c2nonc2c1[N+](=O)[O-]`, the inhibition was 34.9% (inactive).
For the molecule `O=c1c2ccccc2nc(-c2cccs2)n1-c1cccc2ccccc12`, the inhibition was -3.7% (inactive).
To `CCOC(=O)c1nc(C)n(-c2cc(OC)c(Cl)cc2Cl)n1` belongs -10.2% (inactive); to `COc1ccc(Cl)cc1CSc1n[nH]c(C)n1`, 8.9% (inactive); to `CCN(CC)c1ccc(/C=N/N2CCOCC2)c(O)c1`, 53.7% (active).
To `COc1ccccc1N=C(C)C1=C(O)CSC1=O` belongs 54.1% (active).
To `O=C(Nc1nccs1)c1ccc(CSc2nnnn2-c2ccccc2)cc1` belongs -6.7% (inactive); to `C/C(=N\NC(=O)Cn1c(-c2ccccn2)nc2ccccc21)c1cccc(O)c1`, -16.2% (inactive); to `COc1ccc(/C(O)=C2/C(=O)C(=O)N(CC3CCCO3)C2c2ccc(O)c(OC)c2)cc1` (stereo unspecified), 5.8% (inactive).
Regarding `Cc1cccc(N2CCN(C(=O)c3ccc(CNc4c(N5CCC(C)CC5)c(=O)c4=O)cc3)CC2C)c1` (stereo unspecified), the inhibition was 4.9% (inactive).
To `O=C(Nc1cccc2nsnc12)c1ccc(-c2ccc(Br)cc2)o1` belongs 50.3% (active).
Next, `COCCn1c(N)c(C(=O)Nc2sc3c(c2C(=O)OC)CCCC3)c2nc3ccccc3nc21`: 11.1% (inactive); `CCCN1C(=O)S/C(=C\c2ccc(N3CCOCC3)cc2C)C1=O`: 9.4% (inactive); `Cc1ccc(C2C(C#N)=C(N)Oc3n[nH]c(C)c32)cc1` (stereo unspecified): 8.4% (inactive).
As for `O=C(Nc1ccccc1)C1=C[C@@H](c2coc3ccccc3c2=O)C[C@@H](OCCCCO)O1`, the inhibition was 10.1% (inactive).
Next, `CC1CCN(S(=O)(=O)c2ccc(NC(=S)NC(=O)c3ccc(Cl)cc3)cc2)CC1`: -6.2% (inactive); `O=C(O)C1CC(O)CN1c1nc(Cl)ccc1[N+](=O)[O-]` (stereo unspecified): 64.1% (active); `Cn1nc(-c2ccc(Cl)cc2)nc2c(=O)n(C)c(=O)nc1-2`: 10.6% (inactive).
To `COc1cc(CN2CCN(C(=O)CC(C)C)CC2)cc(OC)c1OC` belongs -4.9% (inactive); to `CC1=C(C)/C(=N/OC(=O)c2cccc([N+](=O)[O-])c2)C=CC1=O`, 13.4% (inactive); to `O=C(Oc1ccc(-c2cnc3ccccc3n2)cc1)c1ccco1`, 15.4% (inactive).
`CCN(CC)C(=O)c1ccc2c(c1[N+](=O)[O-])C(=O)c1ccccc1C2=O`: the inhibition was 29.5% (inactive).
Turning to `O=C(NC(=S)Nc1cccc2ncccc12)c1cccs1`, the inhibition is 67.1% (active).
Consider `c1ccc(CCNc2ncnc3ccccc23)cc1`, for which the inhibition was 6.3% (inactive).
For `Cc1ccccc1NC(=S)N1CCN(C(=O)c2ccco2)CC1`, the inhibition is 5.1% (inactive).
As for `CCC(C)NCCOCCOc1ccc(C)cc1Br` (stereo unspecified), the inhibition was 0.7% (inactive).
To `COc1ccc2nc(S(=O)Cc3ncc(C)c(OC)c3C)[nH]c2c1` (stereo unspecified) belongs 50% (active).
`O=C(O)/C(=C\c1ccccc1Cl)c1ccc(S(=O)(=O)N2CCCCC2)s1`: the inhibition was -23% (inactive).
Next, `N#C/C(=C1/CCCCCN1)c1nnc2n1CCCCC2`: -3.4% (inactive).
With `CCCCCCn1c(=O)[nH]c2nc3cc(N)ccc3nc2c1=O`, the inhibition was 24% (inactive).
Next, `COc1c(C)cccc1C(=O)NC(=S)Nc1ccc2c(c1)Cc1ccccc1-2`: 8.2% (inactive); `CC(C)CN1C(=O)/C(=C(/C#N)C(=O)NC2CCCCC2)c2ccccc21`: 20% (inactive); `CC(=O)N1c2ccccc2NC2=C(C(=O)CCC2)C1c1ccc(F)cc1` (stereo unspecified): 13.6% (inactive).
To `Cc1nn(Cc2ccccc2Cl)c(C)c1NC(=O)CCCn1nc([N+](=O)[O-])c(Cl)c1C` belongs 0.3% (inactive).
Next, `CCOP(=O)(CC(C(C)=O)C(O)c1ccccc1)OCC` (stereo unspecified): 11.7% (inactive); `O=C(COC(=O)c1ccc(S(=O)(=O)NCc2ccco2)cc1)NCCC1=CCCCC1`: -19.9% (inactive).
`COc1ccccc1OCC(=O)Sc1ccc(C)cc1`: the inhibition is 13% (inactive).
Take `O=C(NCc1ccccc1)C1=C[C@@H](c2ccc(Br)cc2)C[C@@H](OCCCCO)O1`: the inhibition is 60.5% (active).
Next, `CC1CCN(C(c2ccccc2)c2nnnn2C(C)(C)C)CC1` (stereo unspecified): -19.6% (inactive); `CSc1ccc(/C=C/c2ccc3cccc(O)c3n2)cc1`: 17.3% (inactive).
